Hits are enriched below; roughly 21% of the tested compounds scored in any of these assays.
ELG1 DNA repair: qHTS screen for small molecules that inhibit ELG1-dependent DNA repair in human embryonic kidney (HEK293T) cells expressing luciferase-tagged ELG1; 330,000 compounds, 2.3% hits; AID 504467, 2011; Potency, µM (titrated, usually from 46.1 µM), for the others: at the top dose activity change, negative = inhibition, most hits filed as inhibitors; HEK293T ELG1-luciferase reporter, luminescence, 16 h; DNA damage induced by 5-fluorouridine; also: potency is read from the fitted curve at half-maximal effect; nearly all actives have a fitted effect of over 55% in size
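Reporter activity after DNA damage by 5-fluorouridine is monitored. Compound-treated cells incubate 16 hr at 37 °C, then ONE-Glo is added for 30 min before luminescence reading.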
VP16 counter: VP16 counterscreen qHTS for inhibitors of ROR gamma transcriptional activity. AID 2546, 2010. Potency, µM (doses to about 53.6 µM), for inactives: at the highest dose activity, negative = inhibition, hits mostly inhibitors. Drosophila S2 Gal4-VP16 UAS-luciferase, luminescence, 20 h. 310,000 compounds, 3.5% hits;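 also: Gal4-VP16 expression switched on by copper sulfate through the metallothionein promoter; potency is read from the fitted curve at half-maximal effect; nearly all actives have a fitted effect of over 50% in size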
DT40 TDP1 no CPT: qHTS for Inhibitors of human tyrosyl-DNA phosphodiesterase 1 (TDP1): qHTS in cells in absence of CPT | DT40 Tdp1-/- hTDP1 cells, no CPT, ATP luminescence, 48 h | Potency, µM (doses to about 46.2 µM), without a hit: at the top dose activity change, negative = growth inhibition, usual class: inhibitors | 420,000 compounds, 15% hits; also: potency is read from the fitted curve at half-maximal effect; nearly all actives have a fitted effect of over 55% in size
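Luminescent ATP content (CellTiter-Glo) served as the growth readout. Knockout chicken DT40 cells expressing human TDP1 were exposed to compounds without camptothecin for a minimum 48 hr at 37 °C.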
RORg inh: qHTS for inhibitors of ROR gamma transcriptional activity. Nuclear receptor ROR-gamma (Mus musculus), P51450. Drosophila S2 Gal4-RORgamma UAS-luciferase reporter, 20 h. Potency, µM (doses to about 53.6 µM), inactives show at the top dose activity change, negative = inhibition, hits mostly inhibitors. 310,000 compounds, 5.4% hits. AID 2551, 2010; also: potency is read from the fitted curve at half-maximal effect; nearly all actives have a fitted effect of over 60% in size
Target sequence (P51450 whole entry, looked up, the tested form may be a part): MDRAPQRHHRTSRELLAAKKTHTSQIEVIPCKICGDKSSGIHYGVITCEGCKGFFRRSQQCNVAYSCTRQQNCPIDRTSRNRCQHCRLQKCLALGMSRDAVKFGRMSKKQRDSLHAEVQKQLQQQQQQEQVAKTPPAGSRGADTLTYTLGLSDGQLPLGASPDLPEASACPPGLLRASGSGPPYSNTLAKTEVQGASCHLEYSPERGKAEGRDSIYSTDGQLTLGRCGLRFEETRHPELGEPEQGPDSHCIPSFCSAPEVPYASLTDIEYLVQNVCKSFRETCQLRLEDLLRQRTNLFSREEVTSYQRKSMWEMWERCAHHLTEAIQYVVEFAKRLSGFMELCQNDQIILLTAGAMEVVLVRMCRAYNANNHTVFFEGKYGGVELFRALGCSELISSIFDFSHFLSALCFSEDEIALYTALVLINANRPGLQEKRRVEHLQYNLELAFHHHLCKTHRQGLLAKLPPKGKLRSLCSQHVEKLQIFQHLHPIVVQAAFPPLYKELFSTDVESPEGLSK
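Using a luciferase readout, inhibitors were identified by reduced reporter activity in Drosophila cells coexpressing a copper-inducible Gal4–ROR gamma fusion and UAS-driven Photinus luciferase, incubated 20 hr after 700 uM copper sulfate.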
DT40 TDP1 CPT: qHTS for Inhibitors of human tyrosyl-DNA phosphodiesterase 1 (TDP1): qHTS in cells in presence of CPT; chicken DT40 Tdp1-/-;hTDP1 cells + 20 nM CPT, ATP luminescence, 48 h; Potency, µM (top dose mostly 46.2 µM), for inactives: top-dose activity change, negative = growth inhibition, actives largely listed as inhibitors; 420,000 compounds, 12% hits; also: potency is read from the fitted curve at half-maximal effect; nearly all actives have a fitted effect of over 55% in size
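Chicken DT40 Tdp1-/- cells complemented with human TDP1, 400 cells/well, exposed to compounds plus 20 nM camptothecin for at least 48 h at 37 C; viability read as ATP content by CellTiter-Glo luminescence.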
IL-1B inflam inh: qHTS for Inhibitors of Inflammasome Signaling: IL-1-beta AlphaLISA Primary Screen; activity change, % at 57.5 µM; 360,000 compounds, 4.7% hits; THP-1 LPS/ATP IL-1B secretion, AlphaLISA, 16 h; hits give low values; in the data active = activity change below about -50%; inconclusive = mostly about -30% to -49%
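Secreted IL-1B measured by AlphaLISA bead assay after 16 h compound exposure of THP-1 cells; compounds (final up to 57.5 uM) added 1 h before LPS (250 ng/mL) and ATP (1.25 mM) stimulation; lower signal means less secretion.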
Numbers without * were called inactive; [ ] = dose if it differs, or a comment. Unless noted, calls follow the shape of the dose curve; as a rule, active = well fitted curve in the direction sought with a large enough effect; inconclusive = small, poorly fitted or top-dose-only effect, or another doubt; inactive = no such curve, though single readings can be large; an effect the other way counts as inactive or inconclusive. % is scaled to controls: 0 for no effect and ±100 for the full control effect.

How did Cc1ccc(NS(=O)(=O)c2c(C)ccc3nsnc23)c([N+](=O)[O-])c1 do in these assays?
ELG1 DNA repair: -10%; VP16 counter: 2%; DT40 TDP1 no CPT: 6%; RORg inh: -21%[1.91 µM]; DT40 TDP1 CPT: -8%; IL-1B inflam inh: 52

Results for COc1cccc(-c2nc(NC(C)(C)C)c3ccccc3n2)c1O ?
ELG1 DNA repair: inconclusive; VP16 counter: inconclusive; DT40 TDP1 no CPT: 21µM*; RORg inh: inconclusive; DT40 TDP1 CPT: inconclusive; IL-1B inflam inh: -51*

Results for CCOC(=O)Cn1c(=O)c2c(nc3n2CCCN3Cc2ccccc2)n(C)c1=O ?
ELG1 DNA repair: -5%; VP16 counter: -7%; DT40 TDP1 no CPT: -24%; RORg inh: 17%; DT40 TDP1 CPT: 4%; IL-1B inflam inh: -1

What do the screens show for `Cc1cnc(C(=O)Nc2nnc(C3CC3)s2)cn1`?
ELG1 DNA repair: inconclusive; VP16 counter: -24%; DT40 TDP1 no CPT: -2%; RORg inh: 8.9µM*; DT40 TDP1 CPT: 2%; IL-1B inflam inh: 13

What do the screens show for `Cc1c(NC(=S)NC(NC(=O)C(C)C)C(Cl)(Cl)Cl)c(=O)n(-c2ccccc2)n1C` (stereo not given)?
ELG1 DNA repair: 0%; VP16 counter: -6%; DT40 TDP1 no CPT: 15µM*; RORg inh: 10%; DT40 TDP1 CPT: 15µM*; IL-1B inflam inh: 25

Results for Cc1ccc(C2C(=O)N(C3CCCCCC3)CC(=O)N2CCC2=CCCCC2)cc1 (stereo not given) ?
DT40 TDP1 no CPT: 21µM*; DT40 TDP1 CPT: inconclusive

How did CCN(C(=O)c1cc(S(=O)(=O)N2CCc3ccccc32)cn1C)c1ccccc1 do in these assays?
ELG1 DNA repair: -5%; VP16 counter: 11%; DT40 TDP1 no CPT: inconclusive; RORg inh: inconclusive; DT40 TDP1 CPT: inconclusive; IL-1B inflam inh: 8

Results for Cc1ccccc1Oc1cc(-n2ncc(Cl)c(Cl)c2=O)ncn1 ?
ELG1 DNA repair: 5.8µM*; VP16 counter: 3.2µM*; DT40 TDP1 no CPT: 0.41µM*; RORg inh: 1.1µM*; DT40 TDP1 CPT: 0.65µM*; IL-1B inflam inh: -106*

How did C[C@@H](O)C#C[Si](C)(C)c1ccccc1 do in these assays?
VP16 counter: 2%; RORg inh: -13%

What do the screens show for `C=CCN(C(=O)Nc1ccc(Cl)cc1)C1CC(=O)N(c2ccc(OC)cc2)C1=O` (stereo not given)?
ELG1 DNA repair: -10%; VP16 counter: -6%; DT40 TDP1 no CPT: -14%; RORg inh: 27%; DT40 TDP1 CPT: 23µM*; IL-1B inflam inh: 12

What do the screens show for `Cc1ccc(C(=O)N/N=C(/CC(=O)c2cccs2)C(F)(F)F)cc1`?
ELG1 DNA repair: -29%; VP16 counter: 7.1µM*; DT40 TDP1 no CPT: 9.2µM*; RORg inh: 11µM*; DT40 TDP1 CPT: 7.3µM*; IL-1B inflam inh: 16

What do the screens show for `Cn1c(=O)c2c(nc(NCCCO)n2Cc2cccc(C(F)(F)F)c2)n(C)c1=O`?
ELG1 DNA repair: -9%; VP16 counter: -4%; DT40 TDP1 no CPT: 15µM*; RORg inh: inconclusive; DT40 TDP1 CPT: 18µM*; IL-1B inflam inh: 11

What do the screens show for `CCC(C)Oc1cccc(C(=O)Nc2ccccc2N2CCOCC2)c1` (stereo not given)?
ELG1 DNA repair: inconclusive; VP16 counter: -7%; DT40 TDP1 no CPT: 18µM*; RORg inh: -1%; DT40 TDP1 CPT: inconclusive; IL-1B inflam inh: -6

How did Cc1nc(C)c(-c2csc(N)n2)s1 do in these assays?
ELG1 DNA repair: 6%; VP16 counter: -8%; DT40 TDP1 no CPT: 1%; RORg inh: 9%; DT40 TDP1 CPT: -2%; IL-1B inflam inh: 23

Results for CCCOc1ccc(-c2c(C(=O)N/N=C/C3CCCCC3)nnn2-c2nonc2N)cc1 ?
ELG1 DNA repair: -3%; VP16 counter: inconclusive; DT40 TDP1 no CPT: 12µM*; RORg inh: inconclusive; DT40 TDP1 CPT: 26µM*; IL-1B inflam inh: 8

Results for COc1ccccc1-c1nc(C#N)c(N2CCN(Cc3ccccc3)CC2)o1 ?
ELG1 DNA repair: -24%; VP16 counter: -13%; DT40 TDP1 no CPT: 23µM*; RORg inh: -1%; DT40 TDP1 CPT: inconclusive; IL-1B inflam inh: -17

Results for CC(C)(C)n1cnc2cc(NCc3ccccc3O)ccc21 ?
ELG1 DNA repair: inconclusive; VP16 counter: -3%; DT40 TDP1 no CPT: inconclusive; RORg inh: -34%; DT40 TDP1 CPT: inconclusive; IL-1B inflam inh: inconclusive

Results for CC(=O)Nc1nc(NCc2ccccc2Cl)n(-c2ccccc2)n1 ?
ELG1 DNA repair: -16%; VP16 counter: -12%; DT40 TDP1 no CPT: 3%; RORg inh: -18%; DT40 TDP1 CPT: 13%; IL-1B inflam inh: -12

What do the screens show for `Cc1ccsc1/C=N/Nc1ccc(F)cc1F`?
ELG1 DNA repair: inconclusive; VP16 counter: 3%; DT40 TDP1 no CPT: -1%; RORg inh: 33%; DT40 TDP1 CPT: 4%; IL-1B inflam inh: -18

What do the screens show for `CC(=O)NC(Cc1ccc([N+](=O)[O-])cc1)C(=O)NCC(N)C(=O)c1ccccc1` (stereo not given)?
DT40 TDP1 no CPT: 5.6µM*; DT40 TDP1 CPT: 22µM*

What do the screens show for `CN(CC(=O)NCc1ccco1)CC(=O)Nc1c(Cl)cccc1Cl`?
ELG1 DNA repair: -1%; DT40 TDP1 no CPT: 2%; DT40 TDP1 CPT: -5%; IL-1B inflam inh: -2

What do the screens show for `COc1ccc([C@H]2CC(=O)C=C(c3ccc4c(c3)OCCO4)C2)cc1`?
ELG1 DNA repair: 14%; DT40 TDP1 no CPT: -7%; DT40 TDP1 CPT: 3%; IL-1B inflam inh: -6

What do the screens show for `CCOC(=O)c1ccccc1NC(=S)N1CCCCC1`?
ELG1 DNA repair: 14%; VP16 counter: -1%; DT40 TDP1 no CPT: inconclusive; RORg inh: inconclusive; DT40 TDP1 CPT: inconclusive; IL-1B inflam inh: 14

Results for Cc1cc(/C=C/c2ccnc3ccccc23)ccc1N(C)C ?
DT40 TDP1 no CPT: 5.6µM*; DT40 TDP1 CPT: 5.6µM*

Results for COc1cc(C2C3=C(COC3=O)Oc3cc4c(cc32)OCO4)cc(OC)c1OC(C)=O (stereo not given) ?
DT40 TDP1 no CPT: 0.65µM*; DT40 TDP1 CPT: 0.65µM*; IL-1B inflam inh: 19

How did CC1CN(C(=O)COC(=O)Cc2c(Cl)cccc2Cl)CC(C)O1 (stereo not given) do in these assays?
ELG1 DNA repair: 12%; DT40 TDP1 no CPT: -12%; DT40 TDP1 CPT: 1%; IL-1B inflam inh: 27
